Hit rate of the full screen: of about 13,000 compounds, about 3,200 (25%) showed an effect of 50% or more. Some of the results follow.
What follows are compounds tested on P. falciparum stage V gametocytes. Settings: 48 h, 5 µM; inhibitor.
Parameters: BacTiter-Glo ATP luminescence viability of purified stage V gametocytes in 384-well plates, per cent inhibition versus DMSO

| SMILES | % Inhibition [%] |
| --- | --- |
| CCCCCN1CCCC(NS(=O)(=O)c2ccc(C(=O)Nc3ccc(C(F)(F)F)cc3)cc2)C1 (stereo not drawn) [TCMDC-133677] | 16.66 |
| Cc1ccc(F)cc1S(=O)(=O)Nc1cccc(CCN2CCC(N3CCCCC3)CC2)c1 [TCMDC-134068] | 67.59 |
| CN1CCCN(Cc2ccc(-c3cccc(NC(=O)c4ccc(Cl)cc4)c3)cc2)CC1 [TCMDC-132628] | 20.29 |
| CCCNCc1ccc(-c2ccc(CN(CCOC)C(=O)CCCOCc3ccccc3)cc2)nc1 [TCMDC-141543] | 33.78 |
| FC(F)(F)c1cc(Nc2ccc(Oc3ccccc3)cc2)c2cc(-c3ccncc3)ccc2n1 [TCMDC-138549] | -36.95 |
| Clc1cc(Nc2ncnc3sc(C#C[C@H]4CCCN4)cc23)ccc1OCc1cccnc1Cl [TCMDC-134849] | 8.343 |
| Cc1ccc(F)c(NC(=O)c2c(-c3c(F)cccc3Cl)noc2C)c1 [TCMDC-125643] | -20.89 |
| Cc1c(C)n(C2CCCC2)c2ncnc(OC3CCN(CC(=O)NC4CC4)CC3)c12 [TCMDC-133310] | -5.87 |
| N#Cc1cccc(COC(=O)C2=C(COc3ccccc3Cl)NC(=O)NC2c2c[nH]c3cnccc23)c1 (stereo not drawn) [TCMDC-136331] | 5.465 |
| CN(CCCCCNC(=O)/C=C/c1ccc(Cl)c(Cl)c1)CCCCc1c[nH]c2ccccc12 [TCMDC-139328] | -28.14 |
| O=C(/C=C/c1ccc(Cl)c(Cl)c1)Nc1cccc(CN2CCC(c3c[nH]c4ccccc34)CC2)c1 [TCMDC-139600] | 0.6115 |
| CCN(CC)CCN(Cc1ccc(-c2ccc(C(F)(F)F)cc2)cc1)C(=O)Cn1c(CCc2cc(F)cc(F)c2)nc(=O)c2ccccc21 [TCMDC-140956] | 70.83 |
| CC(=O)Nc1ccc(CN2CCC(NC(=O)c3ccc(-c4cccc(F)c4)s3)CC2)cc1 [TCMDC-134333] | 6.679 |
| CC[C@H](C)CNC(=O)c1ccnc(-c2cccc(CN3CCC(N4CCCC4)CC3)c2)c1 [TCMDC-134244] | 20.81 |
| CN1CCCN(Cc2ccc(-c3ccc(NC(=O)c4cccc(C#N)c4)cc3)cc2)CC1 [TCMDC-132594] | -1.455 |
| O=S(=O)(NCCN1CCCC1)c1ccc(-c2ccccc2CNC2Cc3ccccc3C2)cc1 [TCMDC-132210] | 61.07 |
| O=C(NC1CCC(CN2CCC(c3c[nH]c4ccccc34)CC2)CC1)c1cc2cccc([N+](=O)[O-])c2[nH]1 (stereo not drawn) [TCMDC-139879] | 95.83 |
| CN1CCC(NC(=O)c2cc(Oc3ccc4c(c3)CCN4C(=O)Nc3cccc(C(F)(F)F)c3)ccn2)CC1 [TCMDC-141751] | 51.02 |
| CS(=O)(=O)O.Nc1nc(NCC2CCC(CNS(=O)(=O)c3cccc4ccccc34)CC2)nc2ccccc12 (stereo not drawn) [TCMDC-124251] | -1.432 |
| O=C(c1ccc(O)c(-c2cc(Cl)cc(Cl)c2)c1)N1CCCC1 [TCMDC-140161] | -10.57 |
| COc1ccc(OC)c(CNCC(O)c2cc(C(F)(F)F)cc(C(F)(F)F)c2)c1 (stereo not drawn) [TCMDC-140306] | 38.32 |
| COc1ccc2nccc(N3CCC(O)(CCNCc4ccc5c(n4)NC(=O)CS5)CC3)c2n1 [TCMDC-134553] | -13.65 |

| SMILES | % Inhibition [%] |
| --- | --- |
| Cc1c(C2CCN(CCCCNC(=O)c3ccc(-c4ccc(C#N)cc4)cc3)CC2)c2ccccc2n1CCO [TCMDC-138815] | -16.09 |
| COc1cc(C)nc2ccc(NC(=O)c3ccc(C(=O)Nc4ccc5nc(C)cc(OC)c5c4)cc3)cc12 [TCMDC-139502] | 14.93 |
| COc1ccc(CNC(=O)NC2CCN(c3ccnc(Nc4cc(OC)c(OC)c(OC)c4)n3)C2)cc1 (stereo not drawn) [TCMDC-133619] | -40.46 |
| Cc1cc(N2Cc3ccccc3C2)nc(Nc2ccc(S(=O)(=O)N3CCOCC3)cc2)n1 [TCMDC-134229] | -25.67 |
| CN1CCCN(Cc2ccc(-c3cccc(NC(=O)c4cccc(F)c4)c3)cc2)CC1 [TCMDC-132646] | -5.89 |
| NC(=O)c1cccc(Nc2nccc(Nc3ccc(Oc4cccc(Cl)c4)c(Cl)c3)n2)c1 [TCMDC-138593] | -22.97 |
| Oc1ccc2[nH]c(-c3cccc(F)c3)nc2c1CN1CCC(O)(c2ccccc2)CC1 [TCMDC-136359] | -19.77 |
| CCCC1(NC[C@@H](O)[C@H](Cc2ccccc2)NC(=O)c2cc(NCC)cc(N3CCCCS3(=O)=O)c2)CCCCC1 [TCMDC-135262] | 28.65 |
| CN(C)Cc1ccc(-c2cccc(NC(=O)c3cccc(Cl)c3)c2)cc1 [TCMDC-132644] | -4.056 |
| COc1ccc(NC(=O)NC2CCN(c3ccnc4ccccc34)C2)cc1 (stereo not drawn) [TCMDC-133575] | 3.669 |
| O=C(/C=C/c1ccc(Cl)c(Cl)c1)NC1CCC(CN2CCC(c3c[nH]c4cc(O)ccc34)CC2)CC1 (stereo not drawn) [TCMDC-139642] | 41.76 |
| O=C(NCCN1CCCCC1)c1cccc(Nc2nccc(Nc3ccc(Oc4ccccc4)cc3)n2)c1 [TCMDC-138603] | 19.36 |
| CCOc1ccc(Br)cc1/C=C/C(=O)Nc1ccc(C2CCN(C)CC2)cc1 [TCMDC-134194] | 61.62 |
| COc1cc2c(cc1C(F)(F)F)N(C(=O)Nc1cc(F)cc(-c3cncnc3)c1)CC2 [TCMDC-139039] | -11.26 |
| O=C(Nc1ccon1)c1cc(-c2cccnc2)nc2ccc(Br)cc12 [TCMDC-125217] | -5.67 |
| N#Cc1cnc(Nc2ccc(Oc3ccccc3)cc2)nc1Nc1cccc(S(N)(=O)=O)c1 [TCMDC-138613] | -50.28 |
| CC1CN(Cc2cccc(C#N)c2)CCN1c1ccc(NC(=O)c2cccs2)cc1 (stereo not drawn) [TCMDC-134969] | -7.267 |
| Cc1ccc(NC(=O)c2nc(N3CCN(c4ccncc4)CC3)ccc2Cl)cc1F [TCMDC-135103] | 90.08 |
| CCN1CCC(N(CCCCCCc2ccc(C(F)(F)F)cc2)C(=O)Cn2c(CCc3cccc(F)c3F)cc(=O)c3ccccc32)CC1 [TCMDC-141339] | 43.24 |
| O=C(Nc1ccccc1Cl)N(Cc1cc(Cl)cc(Cl)c1)CC(O)COc1ccc(Cl)c(F)c1 (stereo not drawn) [TCMDC-141477] | 10.95 |
| O=C(NCCN1CCCC1)c1ccc(-c2cccc(-c3nc4ccc(F)cc4[nH]3)c2)cc1 [TCMDC-132321] | -17.02 |
| COc1ccccc1CNc1ncc(-c2ccsc2)c(-c2nccs2)n1 [TCMDC-125376] | 13.46 |

| SMILES | % Inhibition [%] |
| --- | --- |
| Cc1cc(SC(C)(C)C)cc2c(Cl)c(C(N)=O)cnc12 [TCMDC-135415] | 114.9 |
| CCn1c(-c2nonc2N)nc2c(-c3cccc(Cl)c3)ncc(OCCCNCc3cnc(C)nc3N)c21 [TCMDC-135956] | 99.17 |
| O=C(CSc1nccn1C1CCCC1)Nc1cc(C(F)(F)F)ccc1Cl [TCMDC-125066] | 0.3827 |
| COc1cc(NC(=O)c2sc(-c3ccc(Cl)cc3)cc2NC(=O)c2ccncc2)ccc1OCCN1CCCC1 [TCMDC-135398] | 121.8 |
| COc1ccc2ncc(F)c(CCN3C4CCC3CC(NCc3cc5c(cn3)OCS5)C4)c2n1 (stereo not drawn) [TCMDC-135637] | 24.95 |
| CCCCCCCn1c(=N)n(CC(O)c2ccc(Cl)c(Cl)c2)c2ccccc21 (stereo not drawn) [TCMDC-124065] | 113.9 |
| CCOc1cc(Cc2cnc(N)nc2N)cc(OCC)c1O [TCMDC-137181] | 40.77 |
| CC(C)CNCc1ccc(-c2ccc(CN(CCCN3CCN(C)CC3)C(=O)CCC3CCCC3)cc2)cc1 [TCMDC-140559] | 105.9 |
| CC(CN1CCN(C)CC1)C(=O)Nc1ccc(-c2ccc(-c3nc4ccc(C(F)(F)F)cc4[nH]3)cc2)cc1 (stereo not drawn) [TCMDC-137153] | -5.664 |
| Cc1nc2nc(N)nc(N)c2c(C)c1Cc1ccc(O)cc1 [TCMDC-137637] | -12.62 |
| CCCCn1c(C(C)Oc2ccc(Cl)cc2Cl)nc2cc(S(N)(=O)=O)ccc21 (stereo not drawn) [TCMDC-125564] | 8.97 |
| Cc1cccc2nc(-c3cccc(-c4cccc(CNCCCN5CCCC5=O)c4)c3)[nH]c12.O=C(O)C(F)(F)F [TCMDC-132751] | 3.721 |
| O=C(NC1CCCCC1)C1CCCN(C(=O)c2ccc(O)c(-c3ccc(Cl)c(Cl)c3)c2)C1 (stereo not drawn) [TCMDC-140884] | 5.577 |
| N#Cc1cccc(NC(=O)Nc2ccc3c(c2)CCN(C2CCC2)CC3)c1 [TCMDC-136005] | 22.54 |
| CC(=O)c1ccccc1C(=O)N1CCOc2ccc(C(O)C(c3ccccc3)c3ccccc3)cc2C1 (stereo not drawn) [TCMDC-124667] | -12.26 |
| O=C(N[C@@H](CC1CCCCC1)C(=O)NCCN1CCCCC1)c1ccc(O)c(-c2ccc(Cl)c(Cl)c2)c1 [TCMDC-140862] | 10.77 |
| OCCCCCCNc1ccnc2[nH]c3ccc(I)cc3c12 [TCMDC-131830] | 10 |
| O=C(Nc1cccc(-c2cccc(-c3nc4ccc(F)cc4[nH]3)c2)c1)c1cnc[nH]1 [TCMDC-136932] | -61.11 |
| CCCCCCCN1CC[C@@H](CCCc2ccnc3ccc(OC)cc23)[C@@H](CNC)C1 [TCMDC-139875] | 105.4 |
| O=C(NC1CCN(CC2(c3ccccc3F)CCCC2)CC1)c1ccn[nH]1 [TCMDC-124837] | 65.27 |
| COc1ccc(Cc2cnc3nc(N)nc(N)c3c2C)cc1OC [TCMDC-138057] | 6.807 |
| Cc1cccc2[nH]c(-c3cccc(-c4ccc(NC(=O)C(C)CN(C)C)cc4)c3)nc12 (stereo not drawn) [TCMDC-137111] | 95.4 |

Reference: publication PMC4552634, “A New Set of Chemical Starting Points with Plasmodium falciparum Transmission-Blocking Potential for Antimalarial Drug Discovery” (PLoS ONE, 2015)
